Assay [1] is described as follows: antimalarial activity against Dd2 strain (AID 2302;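 active means growth inhibition above 50% at the single 2 µM test dose, taken to imply half-maximal potency below 2 µM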;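 further: 0% = DMSO untreated growth and 100% = chloroquine plus artemisinin killed control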). The conditions noted are these: P. falciparum Dd2 in RBCs, LDH growth readout, 72 h; at 2 µM; active compounds read high.
Assay [2] is described as follows: HepG2 cytotoxicity, primary screen, cytotoxicity control for P. falciparum antimalarial project, cell-based, ATP luminescence (AID 2303;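 active means inhibition above 50%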;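 further: 0% = DMSO wells and 100% = digitonin-killed cells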). The conditions noted are these: HepG2 viability, 24-48 h, at 10 µM, active compounds read high.
The target of assay [3] is L-lactate dehydrogenase (Plasmodium falciparum (isolate CDC / Honduras)) (UniProt Q27743). Briefly: PfLDH activity inhibition – cell lysate, 3D7 strain, counter-screen for P. falciparum growth inhibition project (AID 2304).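 Further: 0% = vehicle and 100% = reference inhibitor.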 As to conditions: P. falciparum 3D7 crude extract, LDH APAD/NBT absorbance; at 2 µM; active compounds read high. On the technique in general: The purpose of a counterscreen is to sort out artefacts and off-target activity.
L-lactate dehydrogenase (Plasmodium falciparum (isolate CDC / Honduras)), sequence (Q27743 whole entry, looked up): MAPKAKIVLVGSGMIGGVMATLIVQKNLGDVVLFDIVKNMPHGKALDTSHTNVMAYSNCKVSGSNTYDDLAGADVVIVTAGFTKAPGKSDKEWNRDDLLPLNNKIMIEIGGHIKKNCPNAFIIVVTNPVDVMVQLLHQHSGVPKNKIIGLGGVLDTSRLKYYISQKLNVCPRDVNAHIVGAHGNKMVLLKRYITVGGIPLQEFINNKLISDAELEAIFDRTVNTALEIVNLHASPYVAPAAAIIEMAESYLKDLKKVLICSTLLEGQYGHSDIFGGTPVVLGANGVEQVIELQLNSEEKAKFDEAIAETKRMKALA

Assay [4] can be described thus: inhibition of 3D7 malaria parasite growth – strain 3D7 (AID 2306).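 Further: 0% = DMSO wells and 100% = chloroquine plus artemisinin control wells.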 The conditions noted are these: P. falciparum 3D7 erythrocytic growth, LDH absorbance, 72 h; at 2 µM; active compounds read high.
Assay [5] addresses Calcium-dependent protein kinase 1 (Plasmodium falciparum (isolate 3D7)) (UniProt P62344). Briefly: PfCDPK1 kinase inhibitors, biochemical, TCAMS library (AID 1159585; cut-off not given, nearly all actives have IC50 up to about 0.98 µM;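 further: inhibitors leave more ATP so luminescence rises with inhibition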). The conditions noted are these: recombinant PfCDPK1, Kinase-Glo ATP depletion luminescence. (Kinase-Glo reads ATP consumption through a luciferase reaction.)
Assay [6] deals with Plasmodium falciparum protein kinase 6 (PK6, PF3D7_1337100) (UniProt Q8IDW1). Briefly: PfPK6 kinase inhibitors, biochemical, TCAMS library (AID 1159586). The conditions noted are these: recombinant PfPK6, Kinase-Glo ATP depletion luminescence.
Plasmodium falciparum protein kinase 6 (PK6, PF3D7_1337100), sequence (Q8IDW1 1-305): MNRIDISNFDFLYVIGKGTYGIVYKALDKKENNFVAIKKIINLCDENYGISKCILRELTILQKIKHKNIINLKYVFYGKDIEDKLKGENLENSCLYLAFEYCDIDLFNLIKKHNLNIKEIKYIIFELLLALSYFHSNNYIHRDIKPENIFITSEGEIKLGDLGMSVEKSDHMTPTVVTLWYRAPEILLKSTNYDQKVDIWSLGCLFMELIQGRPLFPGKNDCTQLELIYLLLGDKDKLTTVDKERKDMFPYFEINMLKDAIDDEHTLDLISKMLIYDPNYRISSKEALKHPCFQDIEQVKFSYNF
The target in assay [7] is Protein kinase 7 (PK7), Plasmodium falciparum 3D7 (PF3D7_0213400) (UniProt Q7YTF7). Briefly: inhibition of Plasmodium PK7 catalytic activity – biochemical, TCAMS antimalarial set, Kinase-Glo luminescence (AID 1159587). The conditions noted are these: recombinant PfPK7, Kinase-Glo ATP depletion luminescence.
Protein kinase 7 (PK7), Plasmodium falciparum 3D7 (PF3D7_0213400), sequence (Q7YTF7 1-343): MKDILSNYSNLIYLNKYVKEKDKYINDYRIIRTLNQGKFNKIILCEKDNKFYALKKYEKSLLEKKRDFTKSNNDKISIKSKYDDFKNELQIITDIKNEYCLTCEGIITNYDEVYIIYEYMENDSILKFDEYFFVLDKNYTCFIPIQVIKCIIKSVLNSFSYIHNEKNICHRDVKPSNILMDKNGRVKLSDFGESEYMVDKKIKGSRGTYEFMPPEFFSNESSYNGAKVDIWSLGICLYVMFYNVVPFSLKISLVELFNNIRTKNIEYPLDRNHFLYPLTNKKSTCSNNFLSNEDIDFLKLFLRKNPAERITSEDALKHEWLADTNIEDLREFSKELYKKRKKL
The target of assay [8] is Calcium-dependent protein kinase 4 (Plasmodium falciparum (isolate 3D7)) (UniProt Q8IBS5). Put plainly: PfCDPK4 kinase inhibitors, biochemical, TCAMS library (AID 1159588; cut-off not given, nearly all actives have IC50 up to about 0.91 µM). The conditions noted are these: recombinant PfCDPK4, Kinase-Glo ATP depletion luminescence.
Calcium-dependent protein kinase 4 (Plasmodium falciparum (isolate 3D7)), sequence (Q8IBS5 whole entry, looked up): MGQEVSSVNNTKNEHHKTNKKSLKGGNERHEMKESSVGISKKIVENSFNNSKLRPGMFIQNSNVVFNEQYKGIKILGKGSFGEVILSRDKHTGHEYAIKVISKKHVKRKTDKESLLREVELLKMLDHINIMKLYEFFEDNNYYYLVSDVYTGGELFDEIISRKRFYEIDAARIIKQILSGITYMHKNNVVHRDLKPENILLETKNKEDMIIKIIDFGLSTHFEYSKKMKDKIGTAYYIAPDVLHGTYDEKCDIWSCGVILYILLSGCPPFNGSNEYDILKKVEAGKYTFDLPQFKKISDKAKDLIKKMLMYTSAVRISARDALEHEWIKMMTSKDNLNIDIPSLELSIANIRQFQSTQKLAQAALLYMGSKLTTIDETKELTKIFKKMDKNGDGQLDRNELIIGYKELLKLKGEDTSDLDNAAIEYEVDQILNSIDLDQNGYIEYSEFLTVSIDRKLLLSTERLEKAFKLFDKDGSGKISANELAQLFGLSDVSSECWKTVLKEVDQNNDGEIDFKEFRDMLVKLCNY

A number with no mark means an inactive call. For some of these results: Results with a measured potency or affinity are listed apart. The source made the active and inactive calls. Unless noted, how the calls were made is not given here.

What is called inhibition is the relative decrease from the control value, in per cent.

Calcium-dependent protein kinase 1 (Plasmodium falciparum (isolate 3D7)), sequence (P62344 whole entry, looked up): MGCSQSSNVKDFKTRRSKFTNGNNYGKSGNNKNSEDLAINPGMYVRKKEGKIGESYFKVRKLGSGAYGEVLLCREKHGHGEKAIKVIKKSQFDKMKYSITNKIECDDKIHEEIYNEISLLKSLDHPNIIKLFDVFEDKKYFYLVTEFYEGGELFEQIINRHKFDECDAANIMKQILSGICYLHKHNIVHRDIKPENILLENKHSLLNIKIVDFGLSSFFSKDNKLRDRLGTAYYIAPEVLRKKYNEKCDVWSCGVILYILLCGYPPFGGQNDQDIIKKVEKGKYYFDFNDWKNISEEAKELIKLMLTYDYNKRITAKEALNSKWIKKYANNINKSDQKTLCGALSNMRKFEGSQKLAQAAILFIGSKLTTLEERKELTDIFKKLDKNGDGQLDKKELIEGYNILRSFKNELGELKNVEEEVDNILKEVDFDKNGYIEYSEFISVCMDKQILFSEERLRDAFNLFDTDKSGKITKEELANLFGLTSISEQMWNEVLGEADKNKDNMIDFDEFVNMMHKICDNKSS

For the molecule `CN1CCN(c2nc(NCCc3ccc(O)cc3)nc(NCc3ccccc3-c3ccc(C(F)(F)F)cc3)n2)CC1`, the growth inhibition was 82% (active) in assay [1] and 90% (active) in assay [4]. Also, the inhibition in assay [2] was 35%; in assay [3], 6%. Also, the result in assay [5], in assay [6], in assay [7] and in assay [8] was inactive.
For the molecule `Cc1nc(N)nc(N)c1OCc1cccc2c1ccc1ccccc12`, the growth inhibition was 16% in assay [1] and 95% (active) in assay [4]. For the same molecule, the inhibition in assay [2] is 54% (active); in assay [3] it was 1%. Moreover, the result in assay [5], in assay [6], in assay [7] and in assay [8] was inactive.
For the molecule `O=C(C=Cc1ccc(Cl)c(Cl)c1)NCCCCCN1CCCC(CCCNC(=O)/C=C/c2ccccc2)C1` (stereo not given), the values for the growth inhibition in assay [1] and in assay [4] were 12% and 98% (active), respectively. In addition, the inhibition was 92% (active) in assay [2] and -4% in assay [3]. In addition, the result in assay [5], in assay [6], in assay [7] and in assay [8] was inactive.
`COc1ccccc1N1CCN(CCCCNC(=O)c2ccc(NC(=O)c3ccc4ccccc4c3)cc2)CC1`: the growth inhibition was 18% in assay [1] and 97% (active) in assay [4]. The inhibition in assay [2] was 16%; in assay [3] it was 1%. Besides, the result in assay [5], in assay [6], in assay [7] and in assay [8] was inactive.
As to `NCCC(=O)Nc1ccc(-c2cnc3[nH]cc(-c4ccc(C(=O)O)cc4)c3c2)cn1`, the growth inhibition is 67% (active) in assay [1] and 99% (active) in assay [4]. For the same molecule, the inhibition in assay [2] is -8%; in assay [3] it was 3%. Also, the outcome in assay [5], in assay [6], in assay [7] and in assay [8] was inactive.
Regarding `O=c1cc(NCCCNCc2cc(Br)cs2)[nH]c2ccccc12`, the growth inhibition in assay [1] was 5%; in assay [4], 85% (active). Further, the inhibition in assay [2] was 11%; in assay [3], -2%. Moreover, the result in assay [5], in assay [6], in assay [7] and in assay [8] was inactive.
In the case of `Fc1ccc(Nc2ccnc3cc(-c4cccc(CNCCN5CCOCC5)c4)ccc23)c(Cl)c1`, the values for the growth inhibition in assay [1] and in assay [4] were 99% (active) and 100% (active), respectively. For the same molecule, the inhibition was 26% in assay [2] and -1% in assay [3]. The outcome in assay [5], in assay [6], in assay [7] and in assay [8] was inactive.
Take `Oc1ccccc1CN1CCN(C(c2ccccc2)c2ccccc2)CC1`: the growth inhibition is 90% (active) in assay [1] and 98% (active) in assay [4]. Moreover, the inhibition in assay [2] is -4%; in assay [3], -1%. The result in assay [5], in assay [6], in assay [7] and in assay [8] was inactive.
For the molecule `CCCCCCCCCn1c(NCc2cc(Cl)ccc2O)nc2ccccc21`, the growth inhibition is 92% (active) in assay [1] and 97% (active) in assay [4]. For the same molecule, the results for the inhibition in assay [2] and in assay [3] were 13% and -4%, respectively. Also, the outcome in assay [5], in assay [6], in assay [7] and in assay [8] was inactive.
`CCC(C)NC(=O)Nc1cccc(-c2cccc(-c3nc4c(C)cccc4[nH]3)c2)c1` (stereo not given): the growth inhibition is 27% in assay [1] and 101% (active) in assay [4]. The inhibition was 3% in assay [2] and 5% in assay [3]. In addition, the outcome in assay [5], in assay [6], in assay [7] and in assay [8] was inactive.
With `N#CN1CC[C@@H](OC(=O)N[C@@H]2C[C@H]2c2ccccc2)C1`, the growth inhibition in assay [1] was 56% (active); in assay [4], 84% (active). Moreover, the inhibition was -1% in assay [2] and -2% in assay [3]. In addition, the outcome in assay [5], in assay [6], in assay [7] and in assay [8] was inactive.
In the case of `Cc1cccc(C)c1OC(=O)[C@@H](C)[C@@H](O)C1(Sc2ccccc2)CCN(C)CC1`, the figures for the growth inhibition in assay [1] and in assay [4] were 92% (active) and 98% (active), respectively. The results for the inhibition in assay [2] and in assay [3] were 23% and 1%, respectively. The outcome in assay [5], in assay [6], in assay [7] and in assay [8] was inactive.
As for `CC(C)CNCc1ccc(-c2cccc(CN(CCN(C)C)C(=O)NCCc3ccccc3)c2)cc1`, the growth inhibition in assay [1] was 37%; in assay [4], 91% (active). Also, the inhibition in assay [2] was 33%; in assay [3] it was -6%. The outcome in assay [5], in assay [6], in assay [7] and in assay [8] was inactive.
In the case of `Fc1ccc2nc(-c3cccc(-c4ccc(CNCCN5CCNCC5)cc4)c3)[nH]c2c1`, the growth inhibition in assay [1] is -3%; in assay [4] it was 90% (active). The inhibition in assay [2] is 9%; in assay [3] it was -2%. For the same molecule, the result in assay [5], in assay [6], in assay [7] and in assay [8] was inactive.
As to `N#Cc1cccc(COC(=O)C2=C(COc3ccccc3Cl)NC(=O)NC2c2c[nH]c3cnccc23)c1` (stereo not given), the growth inhibition is -3% in assay [1] and 99% (active) in assay [4]. For the same molecule, the inhibition is 0% in assay [2] and -1% in assay [3]. The result in assay [5], in assay [6], in assay [7] and in assay [8] was inactive.
Turning to `Cc1cc(C(=O)CN2C(=O)NC3(CCOc4ccccc43)C2=O)c(C)n1Cc1ccco1` (stereo not given), the growth inhibition is 42% in assay [1] and 93% (active) in assay [4]. Also, the inhibition in assay [2] is 13%; in assay [3], 5%. For the same molecule, the outcome in assay [5], in assay [6], in assay [7] and in assay [8] was inactive.
As to `CCOC(=O)c1cc(C(=O)NCCCCN2CCC(c3ccc(CC)cc3OCC)CC2)ccc1-c1ccc(C(F)(F)F)cc1`, the results for the growth inhibition in assay [1] and in assay [4] were 71% (active) and 99% (active), respectively. For the same molecule, the inhibition in assay [2] is 74% (active); in assay [3], -1%. Besides, the result in assay [5], in assay [6], in assay [7] and in assay [8] was inactive.
Turning to `CCCN(CCCN(CCCN(CCC)C(C)C)c1cc(C)nc(Nc2ccc(Cl)cc2)n1)C(C)C`, the growth inhibition in assay [1] is 99% (active); in assay [4] it was 102% (active). Besides, the inhibition in assay [2] is 39%; in assay [3], 0%. The outcome in assay [5], in assay [6], in assay [7] and in assay [8] was inactive.
For `COc1cc2nc(NCCCO)nc(Nc3ccc(Oc4ccccc4)cc3)c2cc1OC`, the growth inhibition in assay [1] and in assay [4] was 101% (active) in each case. The figures for the inhibition in assay [2] and in assay [3] were 24% and 0%, respectively. Further, the result in assay [5], in assay [6], in assay [7] and in assay [8] was inactive.
In the case of `COc1ccc2nccc([C@@H](O)CN3CCC(NCc4cc5ccccc5cn4)CC3)c2n1`, the figures for the growth inhibition in assay [1] and in assay [4] were 14% and 93% (active), respectively. Further, the figures for the inhibition in assay [2] and in assay [3] were 3% and -2%, respectively. The outcome in assay [5], in assay [6], in assay [7] and in assay [8] was inactive.

The values above are taken from PubChem BioAssay.
